Values without a mark were called inactive. Records with an inconclusive call do not appear. A call without a number means that no potency is given here. The source made the active and inactive calls. The call rests on the fitted dose curve; in most records, active means well fitted curve in the direction sought with a large enough effect; inconclusive means small, poorly fitted or top-dose-only effect, or another doubt; inactive means no such curve, though single readings can be large; an effect the other way counts as inactive or inconclusive.
Key:
[1] = target: Glutathione peroxidase 1 (Homo sapiens) (UniProt P07203); assay: Primary qHTS Assay for Inhibitors of Recombinant Selenoprotein Glutathione Peroxidase 1 (GPX1) (AID 1845191); further: nearly all actives have a fitted effect of over 65% in size
In short: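 GR-coupled readout: NADPH consumption tracked by fluorescence, ex 340/em 450 nm, at t=0 and after 15 min at RT. Final mix 10 nM GPX1, 1 mM GSH, 0.5 mM CHP, 0.5 mM NADPH, 100 nM GR, 0.01% BSA, following 30 min enzyme–compound preincubation.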

[2] = target: Phospholipid hydroperoxide glutathione peroxidase GPX4 (Homo sapiens) (UniProt P36969); assay: Primary qHTS Assay for Inhibitors of Recombinant Selenoprotein Glutathione Peroxidase 4 (GPX4) (AID 1845192); further: nearly all actives have a fitted effect of over 65% in size; on activity change, negative = inhibition: series mostly up to about 50 µM
In short: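 Steps: GPX4 plus compound, 30 min RT; add GR/GSH/NADPH master mix; start with cumene hydroperoxide; read 340/450 nm fluorescence at 0 and 15 min. Finals were 200 nM GPX4, 1 mM GSH, 0.5 mM CHP, 0.5 mM NADPH, 100 nM GR.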

[3] = target: Luciferin 4-monooxygenase (Photinus pyralis) (UniProt P08659); assay: Primary firefly luciferase (FLuc) qHTS assay for identification of artifact compounds. (AID 1845220); further: nearly all actives have a fitted effect of over 60% in size; on activity change, negative = inhibition: series mostly up to about 54 µM
In short: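 Titrated compounds were incubated 15 min at RT, protected from light, with luciferin and ATP at 10 uM; reaction started with 10 nM FLuc, luminescence imaged at 5 min, and concentration-response fitted by Hill equation.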

[4] = Primary fluorescence-based thiol-reactive (MSTI) qHTS assay for identification of artifact compounds. (AID 1845221); further: nearly all actives have a fitted effect of over 65% in size; further: potency means the concentration at half of the fitted maximal effect;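 on activity change, negative = thiol reactive: series mostly up to about 54 µM; thiol-reactive compounds lower the probe fluorescence signal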
In short: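 MSTI probe at 4 uM final in 2% DMSO/PBS pH 7.4; compounds, 1 h at room temperature in dark. Fluorescence Ex/Em 525/598 nm, normalised to Acetyl-MSTI and MSTI, fitted to 4-parameter Hill.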

[5] = tested on: Nanoluciferase (engineered Oplophorus gracilirostris luciferase); assay: Primary Nanoluciferase (NLuc) qHTS assay for identification of artifact compounds. (AID 1845222);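 further: NLuc secreted into diluted conditioned medium of S16 cells; series mostly up to about 54 µM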
In short: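 qHTS format, against NLuc in S16 cell-conditioned medium. Nano-Glo substrate 1:100 was added after 15 min at room temperature. Luminescence was taken after a further 5 min.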

Sequence of Glutathione peroxidase 1 (Homo sapiens) (P07203 whole entry, looked up): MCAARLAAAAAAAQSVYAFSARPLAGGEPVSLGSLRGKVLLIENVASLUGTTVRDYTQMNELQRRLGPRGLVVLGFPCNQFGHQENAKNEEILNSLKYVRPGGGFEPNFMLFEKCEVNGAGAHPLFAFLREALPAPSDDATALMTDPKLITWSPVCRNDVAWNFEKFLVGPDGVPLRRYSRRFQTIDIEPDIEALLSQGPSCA
Sequence of Phospholipid hydroperoxide glutathione peroxidase GPX4 (Homo sapiens) (P36969 whole entry, looked up): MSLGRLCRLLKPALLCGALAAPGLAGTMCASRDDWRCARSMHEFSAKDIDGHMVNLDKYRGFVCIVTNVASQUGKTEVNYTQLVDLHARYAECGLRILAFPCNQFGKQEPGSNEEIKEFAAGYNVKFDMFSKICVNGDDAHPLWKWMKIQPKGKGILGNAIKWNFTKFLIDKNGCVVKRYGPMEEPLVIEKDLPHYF

SMILES	Potency [1]	Potency [2]	Potency [3]	Potency [4]	Potency [5]	outcome [3]	activity change, negative = thiol reactive [4]	activity, negative = inhibition [5]	outcome [1]	activity change, negative = inhibition [2]
CC1=CC(=O)C[C@H]2[C@@H]1CC[C@@H](C)[C@]21CO[C@H](c2ccoc2)C1=O	inactive	inactive	inactive	inactive	inactive					
COC1CC(=O)CCC(C)OC(=O)CC1O (stereo not given)	inactive	inactive	inactive	inactive	inactive					
CCCCN(CCCC)C(=O)CN1C[C@H](c2ccc3c(c2)OCO3)[C@@H](C(=O)O)[C@@H]1c1ccc(OC)cc1	inactive	inactive	inactive	inactive	inactive					
C=CCc1ccc(O[C@@H]2O[C@H](CO[C@@H]3O[C@H](CO)[C@@H](O)[C@H](O)[C@H]3O)[C@@H](O)[C@H](O)[C@H]2O)c(O)c1	inactive	inactive	inactive	inactive	inactive					
O=C(NN1CCCCC1)c1nn(-c2ccc(Cl)cc2Cl)c(-c2ccc(C#Cc3ccc(C(F)(F)F)cc3)s2)c1CNS(=O)(=O)N1CCCC1	inactive	inactive	inactive	inactive	inactive					
C=C[C@](C)(CC/C=C(\C)C(=O)O)O[C@@H]1OC[C@H](O)[C@H](O)[C@H]1O	inactive	inactive	inactive	7.36 µM (active)	inactive					
C[C@@H]1C[C@H]2[C@@H]3CCC4=CC(=O)C=C[C@]4(C)[C@@]3(F)[C@@H](O)C[C@]2(C)[C@@]1(O)C(=O)COP(=O)(O)O	inactive	inactive	inactive	inactive	inactive					
C=C1C2=CC(O)C(C)C1(C)CC/C(C)=C/CCC1(C)OC1C2=O (stereo not given)	inactive	inactive	inactive	inactive	inactive					
COc1cc(C2Oc3c(OC)cc(CCCO[C@@H]4O[C@H](CO)[C@@H](O)[C@H](O)[C@H]4O)cc3C2CO)ccc1O (stereo not given in full)	inactive	inactive	inactive	13 µM (active)	inactive					
C=CC1(C)C=C2C(=O)CC3C(C)(C)CCCC3(C(=O)O)C2(O)CC1 (stereo not given)	inactive	inactive	inactive	inactive	inactive					
C=C(C)C1CC2(CO)C(=CC1=O)CCC(O)C2C (stereo not given)	inactive	inactive	inactive	inactive	inactive					
COC1CC(OC2CCC3(C)C(=CCC4C3CCC3(C)C(C(C)O)CCC43O)C2)OC(C)C1OC1OC(C)C(OC2OC(COC3OC(COC4OC(CO)C(O)C(O)C4O)C(O)C(O)C3O)C(O)C(O)C2O)C(OC)C1O (stereo not given)	inactive	inactive				inactive [at 11.6 µM]	54% [at 11.5 µM]	4.38% [at 11.6 µM]		
CC1(C)CC(=O)N(CCCCN2CCN(c3ncccn3)CC2)C(=O)C1	inactive	inactive	inactive	inactive	inactive					
C/C1=C\C[C@H](O[C@@H]2O[C@H](CO)[C@@H](O)[C@H](O)[C@H]2O)/C(C)=C/[C@H]2OC(=O)[C@H](C)[C@@H]2CC1	inactive	inactive	inactive	7.33 µM (active)	inactive					
CC(C)C1(O[C@@H]2O[C@H](CO)[C@@H](O)[C@H](O)[C@H]2O)CC=C(CO)CC1 (stereo not given in full)	inactive	inactive	inactive	11.7 µM (active)	inactive					
CC1OC(OC2C(O)C(C(=O)O)OC(OC3CCC4(C)C(CCC5(C)C4C=CC4=C6CC(C)(C)CC(O)C6(C)CCC45C)C3(C)C)C2OC2OCC(O)C(O)C2O)C(O)C(O)C1O (stereo not given)	inactive	inactive				inactive [at 11.6 µM]	161% [at 11.5 µM]	-10.9% [at 11.6 µM]		
C=C1C[C@]23C[C@H]1CC[C@H]2[C@]1(C)CCC[C@@]2(CO)C(=O)O[C@H]([C@H]21)[C@@H]3O	inactive	inactive	inactive	inactive	inactive					
C[C@@H]1O[C@@H](O[C@@H]2[C@@H](O)[C@H](O[C@@H]3[C@@H](O)[C@@H](O)[C@H](O[C@H]4[C@H](OC(=O)[C@]56CCC(C)(C)C[C@H]5C5=CCC7[C@@]8(C)C[C@H](O)[C@H](O[C@@H]9O[C@H](C(=O)O)[C@@H](O)[C@H](O)[C@H]9O)[C@@](C)(CO)C8[C@H](O)C[C@@]7(C)[C@]5(C)CC6)OC[C@H](O)[C@@H]4O)O[C@H]3C)OC[C@H]2O)[C@H](O)[C@H](O)[C@H]1O (stereo not given in full)						inactive [at 11.6 µM]	319% [at 11.5 µM]	0.798% [at 11.6 µM]	inactive [at 9.52 µM]	-2.98% [at 9.73 µM]
C[C@@H]1O[C@@H](O[C@H]2[C@H](OC(=O)C34CCC(C)(C)CC3C3=CCC5C6(C)CC(O)C(O[C@@H]7O[C@H](CO)[C@@H](O)[C@H](O)[C@H]7O)C(C)(C(=O)O)C6CCC5(C)C3(CO)CC4)O[C@H](C)[C@H](O)[C@@H]2O)[C@H](O)[C@H](O)[C@H]1O[C@@H]1OC[C@@H](O)[C@H](O)[C@H]1O (stereo not given in full)	inactive	inactive				inactive [at 11.6 µM]	89.3% [at 11.5 µM]	2.8% [at 11.6 µM]		
